In PubChem BioAssay (NCATS):
Several values for one entry are separate records, joined by “and”; a condition that tells them apart may be missing. Equal entries are not always repeated. Inconclusive results are not listed. Values without a mark were called inactive. Activity calls are given as the source filed them. Calls follow the shape of the dose curve; as a rule, active = well fitted curve in the direction sought with a large enough effect; inconclusive = small, poorly fitted or top-dose-only effect, or another doubt; inactive = no such curve, though single readings can be large or run the other way.

Experiment: qHTS Assay for Identifying Gametocytocidal Compounds (AID 743244);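 as to max response: actives lower the fluorescent signal which means gametocytes are killed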
Settings: P. falciparum 3D7 stage III-V gametocytes, alamarBlue, 72 h; max response: hits give low values
From the text: Malaria cases and deaths have dropped 50% in 29 countries since 2000 due to the combined effects of long-lasting insecticidal bednets, indoor residual spraying, and artemisinin-based combination therapies (ACTs). This success has raised hopes for malaria eradication and consequently stimulated interest in developing new reagents that block gametocyte transmission such as novel and safe gametocytocidal drugs. However, previous drug development efforts have focused primarily on the asexual parasites that cause symptoms, but not malaria transmission. Consequently, patients can remain infectious for weeks after the clearance of asexual parasites and clinical symptoms. To be transmitted from person to person via a mosquito, the parasites must switch from asexual to sexual development and produce male and female gametocytes. Malaria gametocytes consist of five stages (I, II, III, IV and V). The late stage gametocytes (III, IV and V) are difficult to be cultured in vitro and the long lifespan of mature gametocytes allows them being transmitted from host to mosquitoes unless they are completely eliminated by gametocytocidal agents. To identify gametocytocidal compounds which are capable of killing late stage P. falciparum gametocytes, a high throughput gametocyte viability assay was employed. This assay uses oxidoreduction indicator, alamarBlue, as a general measure of metabolic activity of gametocytes. Within live cells, the nonfluorescent resazurin is reduced to resorufin, a bright red fluorescence dye. Fluorescence decreases upon treatment of gametocytocidal compounds. P. falciparum gametocyte (3D7 strain) was used in this study.
The 1536-well gametocycidal viability assay was based on the previous method of Tanaka et al. Stage III-V gametocytes were tested against three compound libraries, including 4265 compounds from NCGC pharmaceutical collection, 400 from Malaria Box library, and 550 from an internal collection of kinase inhibitors. Briefly, 2.5 ul/well incomplete medium was dispensed into each well of 1,536-well plates using the Multidrop Combi followed by 23 nl compound transferring using the NX-TR Pintool (WAKO Scientific Solutions, San Diego, CA). Then, 2.5 ul/well of gametocytes was dispensed with a seeding density of 20,000 cells/well using the Multidrop Combi. The assay plates were incubated for 72 h at 37C with 5% CO2. After addition of 5 ul/well of 2X AlamarBlue dye (Life Technologies, cat. no. DAL1100), the plates were incubated for 24 h at 37C with 5% CO2 and then were read in a fluorescence detection mode (Ex = 525 nm, Em = 598 nm) on a ViewLux plate reader (PerkinElmer).
% is scaled to controls: 0 for no effect and ±100 for the full control effect; potency is read from the fitted curve at half-maximal effect.

Structure (SMILES) | max response | Potency
C[C@]12C[C@H](O)[C@H]3[C@@H](CCC4=CC(=O)CC[C@@]43C)[C@@H]1CC[C@@H]2C(=O)CO | -3.84% and -1.24% | 
C[C@](N)(Cc1ccc(O)cc1)C(=O)O | 18.5% and 8.95% | 
Cc1cc(CC(=O)O)n(C)c1C(=O)c1ccc(Cl)cc1 | 5.09% and -10.7% | 
N[C@@H](CSCCCO)C(=O)O | -2.32% | 
CC(C)(O)c1ccccc1CC[C@@H](SCC1(CC(=O)O)CC1)c1cccc(/C=C/c2ccc3ccc(Cl)cc3n2)c1 | -7.08% | 
CC(C)(C)NCC(O)COc1ccc(NC(=O)NC2CCCCC2)cc1 (stereo not given) | 11.9% | 
Oc1cccc(O)c1 | -1.48% | 
O=c1cc[nH]c(=S)[nH]1 | 12.7% | 
CCCCOC(=O)c1ccc(O)cc1 | 0.124% | 
CC1(C)Oc2ccc(C#N)cc2[C@@H](N2CCCC2=O)[C@@H]1O | -8.5% and 8.76% | 
COC(=O)C1=C(C)NC(C)=C(C(=O)OC)C1c1ccccc1[N+](=O)[O-] | 13.4% and 13.1% | 
CSc1ccc2c(c1)C(N1CCN(C)CC1)Cc1ccccc1S2 (stereo not given) |  | 12.6 µM (active)
COc1cc2[nH]c(=O)[nH]c(=O)c2cc1OC | 5.15% | 
O=c1[nH]cnc2c1ncn2[C@@H]1O[C@H](CO)[C@@H](O)[C@H]1O | 5.28% | 
CN(C)CCOC(C)(c1ccccc1)c1ccccn1 (stereo not given) | 7.8% | 
CC1(C)S[C@@H]2[C@H](NC(=O)Cc3ccccc3)C(=O)N2[C@H]1C(=O)O (tested in a mixture with another compound) | -2.5% | 
O=C1NS(=O)(=O)c2ccccc21 | 5.05% | 
C=Cc1c(C)c2cc3[nH]c(cc4nc(cc5nc(cc1[nH]2)C(C)=C5CCC(=O)O)C(CCC(=O)O)=C4C)c(C)c3C=C | 11.4% and 22% | 
Oc1cn2c(n1)Nc1ccc(Cl)c(Cl)c1C2 | 2.25% and 14.5% | 
CCCCc1ncc(/C=C(\Cc2cccs2)C(=O)O)n1Cc1ccc(C(=O)O)cc1 | -3.3% | 

Structure (SMILES) | max response | Potency
O=C(O)CN1C(=O)c2cccc3cccc(c23)C1=O | 0.25% | 
Cc1ncc([N+](=O)[O-])n1CC(O)CCl (stereo not given) | 22.3% | 
C[C@@H]1CC[C@@]2(OC1)O[C@H]1C[C@H]3[C@@H]4CC[C@H]5C[C@@H](O)CC[C@]5(C)[C@H]4CC(=O)[C@]3(C)[C@H]1[C@@H]2C | -9.03% | 
CS(=O)(=O)c1ccc([C@@H](O)[C@@H](CF)NC(=O)C(Cl)Cl)cc1 | 23.9% | 
CC12CCC(CC1)C(C)(C)O2 | 7.91% | 
Cn1c(=O)c2c(ncn2CC2OCCO2)n(C)c1=O | 2.6% | 
CCOC(CN1CCN(CC(C)C(=O)c2ccccc2)CC1)c1ccccc1 (stereo not given) | 18.2% | 
O=C1O[C@H]([C@@H](O)CO)C(O)=C1O | -4.25% and 24.7% | 
Cc1cc(O)cc2c1O[C@](C)(CCC[C@H](C)CCC[C@H](C)CCCC(C)C)CC2 | -2.34% and 0.0933% | 
CCCCC/C(C=O)=C\c1ccccc1 | 8.31% | 
Oc1ccc(C(O)CNCCCCCCNCC(O)c2ccc(O)c(O)c2)cc1O (stereo not given) | -5.82% | 
N[C@H]1C(O)O[C@H](CO)[C@@H](O)[C@@H]1O (stereo not given in full) | -9.09% | 
CC(=O)c1ccc2c(c1)N(CCCN(C)C)c1ccccc1S2 | -10.5% | 
[O-][n+]1cccc(CO)c1 | -4.23% | 
Cc1cc2c(cc1S(N)(=O)=O)S(=O)(=O)CCC2 | 20.4% | 
CN1[C@@H]2CC[C@H]1CC(OC(=O)C(O)c1ccccc1)C2 (stereo not given in full) | -8.53% and 3.5% and -4.14% | 
C[C@H](N)[C@H](O)c1cccc(O)c1 | 5.58% | 
C[C@@H]1C[C@H]2[C@@H]3C[C@H](F)C4=CC(=O)C=C[C@]4(C)[C@@]3(F)[C@@H](O)C[C@]2(C)[C@@]1(O)C(=O)CO | 2.1% | 
CC(CN(C)C)CN1c2ccccc2CCc2ccccc21 (stereo not given) | 4.34% | 
CCN(CC)CCNC(=O)c1cc(Cl)c(N)cc1OC | -1.62% | 
